# Among all 5,500 compounds or so, about 2,000 (36%) were called active. Not shown: some 18% with an inconclusive outcome. Some of the results follow. A number with no mark means an inactive call. No stated cut-off is given here; in the data, active means normalized growth mostly below about 0.91 (no sharp cut-off); inconclusive means no clear call, values can overlap the other calls; inactive means mostly above about 0.92.
# Test: chemical genetic growth profiling, strain panel (AID 1159580);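 further: tested at 20 µM; growth read once vehicle control cultures reached saturation at 30 °C; 1 = growth at the plate median or of vehicle wells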
# Conditions: growth OD
compound,measurement,setting,value
C[C@]12CCC3C(CC[C@H]4C[C@@H](Cl)CC[C@]34C)C1CCC2=O (stereo partly drawn),normalized growth,"S. cerevisiae deletion strains, locus YBR021W, strain FUR4, stronger effect = lower value",0.947
same,normalized growth,"S. cerevisiae deletion strains, locus YBR229C, strain ROT2, stronger effect = lower value",1.03
same,normalized growth,"S. cerevisiae deletion strains, locus YCL029C, strain bik1, stronger effect = lower value",0.968
same,normalized growth,"S. cerevisiae deletion strains, locus YDL035C, strain GPR1, stronger effect = lower value",0.921
same,normalized growth,"S. cerevisiae deletion strains, locus YDL074C, strain BRE1, stronger effect = lower value",0.87
same,normalized growth,"S. cerevisiae deletion strains, locus YDL101C, strain DUN1, stronger effect = lower value",0.997
same,normalized growth,"S. cerevisiae deletion strains, locus YDL134C, strain PPH21, stronger effect = lower value",0.977
same,normalized growth,"S. cerevisiae deletion strains, locus YDL185W, strain tfp1, stronger effect = lower value",1.02
same,normalized growth,"S. cerevisiae deletion strains, locus YDL192W, strain arf1, stronger effect = lower value",0.956
same,normalized growth,"S. cerevisiae deletion strains, locus YDR101C, strain arx1, stronger effect = lower value",1.01
same,normalized growth,"S. cerevisiae deletion strains, locus YDR150W, strain NUM1, stronger effect = lower value",1.01
same,normalized growth,"S. cerevisiae deletion strains, locus YDR162C, strain NBP2, stronger effect = lower value",0.885
same,normalized growth,"S. cerevisiae deletion strains, locus YDR318W, strain mcm21, stronger effect = lower value",0.981
same,normalized growth,"S. cerevisiae deletion strains, locus YDR388W, stronger effect = lower value",1.02
same,normalized growth,"S. cerevisiae deletion strains, locus YDR502C, strain sam2, stronger effect = lower value",0.988
same,normalized growth,"S. cerevisiae deletion strains, locus YER110C, stronger effect = lower value",1.02
same,normalized growth,"S. cerevisiae deletion strains, locus YER155C, strain BEM2, stronger effect = lower value",1.02
same,normalized growth,"S. cerevisiae deletion strains, locus YER167W, strain BCK2, stronger effect = lower value",0.983
same,normalized growth,"S. cerevisiae deletion strains, locus YGL078C, strain dbp3, stronger effect = lower value",0.99
same,normalized growth,"S. cerevisiae deletion strains, locus YGL086W, strain mad1, stronger effect = lower value",0.959
same,normalized growth,"S. cerevisiae deletion strains, locus YGL248W, strain PDE1, stronger effect = lower value",0.972
same,normalized growth,"S. cerevisiae deletion strains, locus YGR078C, strain PAC10, stronger effect = lower value",0.951
same,normalized growth,"S. cerevisiae deletion strains, locus YGR135W, strain pre9, stronger effect = lower value",0.997
same,normalized growth,"S. cerevisiae deletion strains, locus YGR252W, strain gcn5, stronger effect = lower value",0.993
same,normalized growth,"S. cerevisiae deletion strains, locus YHR030C, strain SLT2, stronger effect = lower value",1.02
same,normalized growth,"S. cerevisiae deletion strains, locus YHR079C, strain IRE1 (second series), stronger effect = lower value",1.02
same,normalized growth,"S. cerevisiae deletion strains, locus YHR094C, strain hxt1, stronger effect = lower value",1.02
same,normalized growth,"S. cerevisiae deletion strains, locus YHR129C, strain ARP1, stronger effect = lower value",0.987
same,normalized growth,"S. cerevisiae deletion strains, locus YHR200W, strain rpn10, stronger effect = lower value",0.951
same,normalized growth,"S. cerevisiae deletion strains, locus YIL066C, strain RNR3, stronger effect = lower value",0.957
same,normalized growth,"S. cerevisiae deletion strains, locus YIL073C, strain SPO22, stronger effect = lower value",1.05
same,normalized growth,"S. cerevisiae deletion strains, locus YIL125W, strain kgd1, stronger effect = lower value",1
same,normalized growth,"S. cerevisiae deletion strains, locus YIR030C, strain dcg1, stronger effect = lower value",1.02
same,normalized growth,"S. cerevisiae deletion strains, locus YJL095W, strain BCK1, stronger effect = lower value",0.952
same,normalized growth,"S. cerevisiae deletion strains, locus YJL134W, strain LCB3, stronger effect = lower value",1.02
same,normalized growth,"S. cerevisiae deletion strains, locus YJL168C, strain set2, stronger effect = lower value",1.04
same,normalized growth,"S. cerevisiae deletion strains, locus YJL187C, strain SWE1 (second series), stronger effect = lower value",0.993
same,normalized growth,"S. cerevisiae deletion strains, locus YJR043C, strain POL32, stronger effect = lower value",0.925
same,normalized growth,"S. cerevisiae deletion strains, locus YKL009W, strain mrt4, stronger effect = lower value",1.02
same,normalized growth,"S. cerevisiae deletion strains, locus YKL068W, stronger effect = lower value",1.01
same,normalized growth,"S. cerevisiae deletion strains, locus YKL085W, strain MDH1 (second series), stronger effect = lower value",0.998
same,normalized growth,"S. cerevisiae deletion strains, locus YKL085W, strain MDH1, stronger effect = lower value",0.998
same,normalized growth,"S. cerevisiae deletion strains, locus YKR001C, strain vps1, stronger effect = lower value",0.937
same,normalized growth,"S. cerevisiae deletion strains, locus YLR039C, strain RIC1, stronger effect = lower value",0.769
same,normalized growth,"S. cerevisiae deletion strains, locus YLR058C, strain SHM2, stronger effect = lower value",0.984
same,normalized growth,"S. cerevisiae deletion strains, locus YLR102C, strain apc9, stronger effect = lower value",1.01
same,normalized growth,"S. cerevisiae deletion strains, locus YLR268W, strain sec22, stronger effect = lower value",0.982
same,normalized growth,"S. cerevisiae deletion strains, locus YLR330W, strain CHS5, stronger effect = lower value",0.987
same,normalized growth,"S. cerevisiae deletion strains, locus YLR371W, strain rom2, stronger effect = lower value",0.99
same,normalized growth,"S. cerevisiae deletion strains, locus YLR418C, strain cdc73, stronger effect = lower value",0.849
same,normalized growth,"S. cerevisiae deletion strains, locus YML016C, strain PPZ1, stronger effect = lower value",1.01
same,normalized growth,"S. cerevisiae deletion strains, locus YML032C, strain rad52, stronger effect = lower value",0.993
same,normalized growth,"S. cerevisiae deletion strains, locus YML124C, strain tub3, stronger effect = lower value",1.02
same,normalized growth,"S. cerevisiae deletion strains, locus YMR078C, strain ctf18, stronger effect = lower value",1.03
same,normalized growth,"S. cerevisiae deletion strains, locus YMR223W, strain ubp8, stronger effect = lower value",0.999
same,normalized growth,"S. cerevisiae deletion strains, locus YMR307W, strain GAS1, stronger effect = lower value",1.06
same,normalized growth,"S. cerevisiae deletion strains, locus YNL067W, strain RPL9B, stronger effect = lower value",0.986
same,normalized growth,"S. cerevisiae deletion strains, locus YNL233W, strain BNI4, stronger effect = lower value",0.969
same,normalized growth,"S. cerevisiae deletion strains, locus YNL250W, strain rad50, stronger effect = lower value",1.03
same,normalized growth,"S. cerevisiae deletion strains, locus YNL271C, strain bni1, stronger effect = lower value",1.01
same,normalized growth,"S. cerevisiae deletion strains, locus YNL298W, strain CLA4, stronger effect = lower value",0.967
same,normalized growth,"S. cerevisiae deletion strains, locus YNL307C, strain MCK1, stronger effect = lower value",0.888 (active)
same,normalized growth,"S. cerevisiae deletion strains, locus YNR052C, strain pop2, stronger effect = lower value",0.976
same,normalized growth,"S. cerevisiae deletion strains, locus YOL006C, strain TOP1, stronger effect = lower value",0.863
same,normalized growth,"S. cerevisiae deletion strains, locus YOL012C, strain htz1",0.88
same,normalized growth,"S. cerevisiae deletion strains, locus YOL147C, strain pex11, stronger effect = lower value",0.972
same,normalized growth,"S. cerevisiae deletion strains, locus YOR061W, strain CKA2, stronger effect = lower value",1.02
same,normalized growth,"S. cerevisiae deletion strains, locus YOR069W, strain VPS5, stronger effect = lower value",1.01
same,normalized growth,"S. cerevisiae deletion strains, locus YOR136W, strain idh2, stronger effect = lower value",1
same,normalized growth,"S. cerevisiae deletion strains, locus YOR144C, strain elg1, stronger effect = lower value",1.01
same,normalized growth,"S. cerevisiae deletion strains, locus YOR184W, strain ser1, stronger effect = lower value",0.733 (active)
same,normalized growth,"S. cerevisiae deletion strains, locus YOR316C, strain cot1, stronger effect = lower value",1.02
same,normalized growth,"S. cerevisiae deletion strains, locus YPR119W, strain clb2, stronger effect = lower value",1.03
same,normalized growth,"S. cerevisiae deletion strains, locus YPR141C, strain kar3, stronger effect = lower value",1.03
same,normalized growth,"S. cerevisiae deletion strains, locus YPR163C, strain tif3, stronger effect = lower value",0.969
same,normalized growth,"S. cerevisiae deletion strains, locus YPR167C, strain met16, stronger effect = lower value",0.996
same,normalized growth,"S. cerevisiae deletion strains, strain wtn01, stronger effect = lower value",0.967
same,normalized growth,"S. cerevisiae strains, strain wild type, stronger effect = lower value",0.909

# — PubChem BioAssay AID1159580 (chemical genetic matrix, 2015)
